In all, about 68,000 sequences were measured (“fluorescence intensity (a.u.)”: median about 9,100, highest 2% from about 16,000 on). This is one part of a sample in which the highest values are shown more often than they occur.

Sequence of OsWRKY34 (Q0JBA9 entry or part of it): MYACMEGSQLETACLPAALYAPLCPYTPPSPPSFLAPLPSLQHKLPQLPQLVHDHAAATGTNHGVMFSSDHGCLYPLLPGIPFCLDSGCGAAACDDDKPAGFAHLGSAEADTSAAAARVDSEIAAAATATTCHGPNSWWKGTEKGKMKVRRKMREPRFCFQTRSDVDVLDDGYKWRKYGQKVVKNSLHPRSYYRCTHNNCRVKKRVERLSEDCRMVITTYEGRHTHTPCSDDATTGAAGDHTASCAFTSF

The assay addresses OsWRKY34 (Oryza sativa, UniProt Q0JBA9 1-250). Kind of assay: protein-binding microarray (RPBM); PBS, 2% BSA, 51.3 ng/ul salmon testes DNA, 50 uM zinc acetate, 200 nM TF, 25 C, 1 h; high values mean tight binding. The conditions noted are these: protein: recombinant; tags: N-terminal polyhistidine and DsRed monomer fusion (pET32a); label: CyDye5-dUTP incorporated in the synthesized complementary strand; 3' TTTTT single-stranded linker to array surface; dsDNA, one strand shown. The procedure, abridged: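 Binding signal is reported as fluorescence intensity per feature (arbitrary units) from an Axon 4000B scanner. Incubation used 200 nM of each Ni–NTA-purified, N-terminally polyhistidine- and DsRed-fused transcription factor from E. coli BL21-CodonPlus on a double-stranded custom Agilent array for 1 h at 25 °C, with 50 µM zinc acetate in the buffer, followed by washing.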
For “TTCATTCATATGGTGTAACTTTTTGTCGCTGTAGGATCGCCGGAGTCACCTAGTGCAG”, the binding signal was 8130 fluorescence intensity (a.u.). “CTTGCTGCCTGGATTTCTCCCTGTTTGCTCCCTGACGGAGCGGAGTCACCTAGTGCAG”: the binding signal is 9470 fluorescence intensity (a.u.). Next, “TCCGTGACTATGCTTCTTCTTTTCTTTAATTTTCACCAGACGGAGTCACCTAGTGCAG”: 8750 fluorescence intensity (a.u.).

As for “AATCAGATGGAGAGTTGGTTATATGGGTGTTTGGAGAGTTCGGAGTCACCTAGTGCAG”, the binding signal was 8410 fluorescence intensity (a.u.). Next, “ATCTCCAAAATCAGTTTAACATCGCCTAATCCACGTCGGTCGGAGTCACCTAGTGCAG”: 8820 fluorescence intensity (a.u.); “TTTGCGTCGCCTTTCATTTTGGATGTTTCAATTTGAATACCGGAGTCACCTAGTGCAG”: 10400 fluorescence intensity (a.u.). For “GGAGGAGGGGCGGCGGAGCGGGTGGTGGGGAGGCGACATGCGGAGTCACCTAGTGCAG”, the binding signal was 17900 fluorescence intensity (a.u.).

“CTGGGGAGGGCGACGGCGCAGTGCGGGGTGGACGGGAGCGCGGAGTCACCTAGTGCAG”: the binding signal is 8270 fluorescence intensity (a.u.). Next, “GGAGCGCTGGGAGGAAGGGCGTAGGGAGGGAGGGGTGAGGCGGAGTCACCTAGTGCAG”: 11600 fluorescence intensity (a.u.). Next, “GTTTTGTTGGGTCGGCGGCGGCGGGTGAGAGTGGAGAATGCGGAGTCACCTAGTGCAG”: 12900 fluorescence intensity (a.u.); “GGTGGAGGAGGTGGGCGGGGAAAGCGGCGACGTGAGGCGGCGGAGTCACCTAGTGCAG”: 14400 fluorescence intensity (a.u.); “GCGCGGCGTTGTTGGGTGTGTTCGTGAATCGGGCGGGATGCGGAGTCACCTAGTGCAG”: 10500 fluorescence intensity (a.u.). Next, “GAGCGCGCGCGTTGGGCGGGAGGGGTTTGGTTGGTGAGCGCGGAGTCACCTAGTGCAG”: 11800 fluorescence intensity (a.u.); “GGCGAAGTGGTGGGTGCGTTGGGGCGAGGCGGAGCGGTGGCGGAGTCACCTAGTGCAG”: 8050 fluorescence intensity (a.u.). In the case of “CGTTTGTTGGGTGCGGCGGGCGGGGAGGAGCTCGTGAATGCGGAGTCACCTAGTGCAG”, the binding signal is 19600 fluorescence intensity (a.u.). Consider “GTTGCGGGGTGGGTGGTGGCGTTGCGGGAGGAGGAGGGAGCGGAGTCACCTAGTGCAG”, for which the binding signal was 23100 fluorescence intensity (a.u.). For “GGACGGCGGCGAGCGGCGAGGAGGAGGCGGGGAGGTGGGACGGAGTCACCTAGTGCAG” the value was 9580 fluorescence intensity (a.u.); for “GTGGGGTGGGTGAGCGGGATGCGGGGCTTAGGCGGGGAAGCGGAGTCACCTAGTGCAG”, 16500 fluorescence intensity (a.u.). Next, “CTAATCCCCTCTAGCTAGCCTCTTTTTTCTCCATTTGTTTCGGAGTCACCTAGTGCAG”: 11100 fluorescence intensity (a.u.); “GCCGCCGCCGCCGCCCGCGCCGATCCCCATCCATCCCGCACGGAGTCACCTAGTGCAG”: 8970 fluorescence intensity (a.u.); “GGGATGTCTTGGCTTTTTTTTTTTCTTCACCGAGCAATCGCGGAGTCACCTAGTGCAG”: 13400 fluorescence intensity (a.u.). Next, “GGTTAGAGATACATACATATTATACCTGATTCACCTCACTCGGAGTCACCTAGTGCAG”: 8060 fluorescence intensity (a.u.); “CTTCTTCGATCTCCGGCAATCGCTCCATCGATCGGCGCTTCGGAGTCACCTAGTGCAG”: 8370 fluorescence intensity (a.u.). In the case of “TTTTTTCTGTAAGGTGTCATATTTCTTCAATTGATGGATACGGAGTCACCTAGTGCAG”, the binding signal is 8340 fluorescence intensity (a.u.). Regarding “GGCTTCAGTATGAATTCTTACACAACCGTTGGTGTGCTACCGGAGTCACCTAGTGCAG”, the binding signal was 9250 fluorescence intensity (a.u.). For “ACCCTCGGACCGGTTTTTTTACTATGCCTCAAACATGTTCCGGAGTCACCTAGTGCAG”, the binding signal was 9800 fluorescence intensity (a.u.). Next, “ATCCCTCTGGTCGTCTCCTACCTCTCGGTTTCTTCACCCTCGGAGTCACCTAGTGCAG”: 14600 fluorescence intensity (a.u.); “TTTTTTCGGTCTCGGTATCGGTCTTTTCGGTTCGATCTTACGGAGTCACCTAGTGCAG”: 8400 fluorescence intensity (a.u.); “ACGGTGCCGAACGAGCTTGGGGATGGGGACGGCGGCGGGGCGGAGTCACCTAGTGCAG”: 10200 fluorescence intensity (a.u.). In the case of “GGTGGCGGTTGCGGGTGGAGGGCCGCGGCGGTGCGACGAACGGAGTCACCTAGTGCAG”, the binding signal was 8480 fluorescence intensity (a.u.). Next, “GTGGGGCGGTGGCTGCTGCATTGCATTGGGCGGGAGAGATCGGAGTCACCTAGTGCAG”: 17200 fluorescence intensity (a.u.).

As to “GCGGCTGGGGTTGCGGTGCAATCTGGGGCGGGGATGCGAACGGAGTCACCTAGTGCAG”, the binding signal was 17100 fluorescence intensity (a.u.). For “GGCCGGCGGGTGGCCGGGTGGGGAGGAGGTCGGCAGGGCGCGGAGTCACCTAGTGCAG” the value was 9780 fluorescence intensity (a.u.); for “CACTATCGGCAGTGCAGCCGGCGGCTGGGGCGGGGAGTACCGGAGTCACCTAGTGCAG”, 9540 fluorescence intensity (a.u.). “CGTACTGGGCTGGGCTGGGCTGGGATTCAACCGAACGGGGCGGAGTCACCTAGTGCAG”: the binding signal is 20400 fluorescence intensity (a.u.). On to “GCGGCGTTGCGGATGGGGACGGGGACGGGGACGGCGGCGACGGAGTCACCTAGTGCAG”, for which the binding signal was 10400 fluorescence intensity (a.u.). For “ACTAGTGGGCTGCTTGGGTGGGGAGCCCGGGCCGGCAGATCGGAGTCACCTAGTGCAG” the value was 12000 fluorescence intensity (a.u.); for “GTAGGGGCGGGAGGGGAGGCGTGGTGGCGCCGGGCCGGCGCGGAGTCACCTAGTGCAG”, 14900 fluorescence intensity (a.u.). Next, “ATCACGGAGGAGGCGTTCGGGGAGGGAGGGTGGGGCGCGCCGGAGTCACCTAGTGCAG”: 24400 fluorescence intensity (a.u.). Next, “AAGTGCTCGATCGGGAGCGGTGGTGGTGGTGGGGAGAGAGCGGAGTCACCTAGTGCAG”: 11300 fluorescence intensity (a.u.). With “CAATTTCCATGGTTTTCTTAGCATTCTCGTCTCTAGTATTCGGAGTCACCTAGTGCAG”, the binding signal is 9610 fluorescence intensity (a.u.).

As for “AAACCCTAGCTCCGGATTCTTCTCCTCTCCTCCTTTCTTCCGGAGTCACCTAGTGCAG”, the binding signal was 8070 fluorescence intensity (a.u.).

The values are drawn from article PMC7819943, “Rice protein-binding microarrays: a tool to detect cis-acting elements near promoter regions in rice”.
